Among all 7,400 compounds or so, about 4,100 (55%) were called active. The set was probably picked from earlier hits. A selection follows. A number with no mark means an inactive call.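 How the source made its calls: active means inhibition of yeast growth at or above a set limit in either of two repeat tests at 20 µM; inactive means the rest.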

This experiment is described as follows: tim10-1 ts yeast growth inhibition, retested – single concentration, luminescence, S. cerevisiae, confirmation (AID 463213).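 Further: tim10-1 mutant grown at permissive 25 °C to find synthetic lethal compounds; 0% = DMSO yeast wells and 100% = medium wells without yeast.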 As to conditions: S. cerevisiae tim10-1 ts strain growth, BacTiter-Glo, 24 h; at 20 µM; active compounds read high.
As for `Clc1ccc(Nc2ccc3ccccc3n2)cc1`, the inhibition was 50.6% (active).

With `FC(F)(F)c1cccc(NC(=S)Nc2cccc(Cl)c2)c1`, the inhibition was 21.2%.

In the case of `CN=c1scc(-c2cc(OC)ccc2OC)n1/N=C/c1c(C)[nH]c2ccccc12`, the inhibition was 19.1%.

For `O=C1c2cccc3c([N+](=O)[O-])ccc(c23)C(=O)N1CC1CCCO1` (stereo not given), the inhibition was 46.5% (active).

Consider `Cc1cc(Br)ccc1NC(=O)c1sc2ncn(CC(=O)N3CCN(c4ccccn4)CC3)c(=O)c2c1C`, for which the inhibition was -10.2%.

For the compound `Cc1cc(N)n2nc(-c3ccc(C(C)(C)C)cc3)cc2n1`, the inhibition is 42% (active).

As for `CCCCCC1CCC(c2nnc(SCC(C)=O)o2)CC1` (stereo not given), the inhibition is 39.2% (active).

Consider `CCc1ccc(-c2cc(C(=O)NCc3ccco3)c3ccccc3n2)s1`, for which the inhibition was 32.3% (active).

In the case of `O=C1C=CC(=O)N1c1ccc(N2CCCCC2)cc1`, the inhibition is 92.6% (active).

For the compound `CCCCNC(=S)N/N=C1\CCCCc2ccccc21`, the inhibition is 22.1%.

In the case of `CCOC(=O)C/C(C)=N\Nc1ccc([N+](=O)[O-])cc1[N+](=O)[O-]`, the inhibition was 9.35%.

Take `C/C(=N\NC(=O)CNc1cccc2ccccc12)c1ccc(Br)s1`: the inhibition is 26.1%.

With `N/C(=N\OC(=O)CCC1CCCCC1)c1ccccn1`, the inhibition is 45.5% (active).

Regarding `Cc1cc(C)c(S(=O)(=O)c2ccccc2)c(OC(=O)c2c(F)cccc2Cl)n1`, the inhibition was 41.5% (active).

Regarding `CN(C)CCN(C(=O)C1=COCCO1)c1nc2ccc(Cl)cc2s1`, the inhibition is 69% (active).

For `CC(C)(CCl)C(=O)Nc1ccc(Sc2ccc(F)cc2)cc1`, the inhibition was 51.8% (active).

For the compound `COc1cccc(Cn2cnc3c([N+](=O)[O-])c(C)c(C)cc32)c1`, the inhibition is 25.6%.

`Cc1ccc(N2C(=O)C(Cc3ccccc3)NC2=S)cc1` (stereo not given): the inhibition was 16.7%.

`CCOc1ccc(C(c2c(C)[nH][nH]c2=O)c2c(C)[nH][nH]c2=O)cc1OCC`: the inhibition is 36.1% (active).

`Cc1cccc(NC(=O)c2ccc([N+](=O)[O-])o2)c1`: the inhibition was 50.1% (active).

On to `O=C(/C=C/c1ccc(Cl)c([N+](=O)[O-])c1)c1ccc(O)cc1`, for which the inhibition is 48.3% (active).

Take `COc1cc(Cl)c(C)cc1NC(=O)CSc1nnc(-c2ccco2)n1CC(C)C`: the inhibition is 24.4%.

As for `CSC1=N/C(=C\C=C\c2cccs2)C(=O)S1`, the inhibition is 51.9% (active).

As for `N/C(=N\OC(=O)Cc1ccccc1[N+](=O)[O-])c1ccc(Br)cc1`, the inhibition is 55.3% (active).

As to `O=C(Nc1cccc(Cl)c1)c1cncn1-c1ccc(F)cc1`, the inhibition is 33% (active).

On to `CCCc1[nH]nc2c1C(c1ccc(Br)s1)C(C#N)=C(N)O2` (stereo not given), for which the inhibition is 79.5% (active).

On to `CN(c1ccccc1)S(=O)(=O)c1ccc(NC(=O)COc2ccccc2)cc1`, for which the inhibition was 34.2% (active).

For `N#Cc1ccc(CSc2nnc(-c3ccccn3)n2-c2ccc(Cl)cc2)cc1`, the inhibition is 30.9%.

As for `O=C(ON=C1CCN(S(=O)(=O)c2ccccc2)CC1)c1ccc(Cl)cc1`, the inhibition is 61% (active).

With `Cc1ccc(C(=O)/C=C/c2c(C)nn(-c3ccccc3)c2Cl)cc1`, the inhibition is 38% (active).

`N/C(=N\OC(=O)CCc1ccccc1)c1ccc(Cl)cc1`: the inhibition is 57.7% (active).

As for `Clc1ccccc1CSc1nnc(-c2ccco2)c(-c2ccco2)n1`, the inhibition is 27.3%.

As to `O=C1/C(=C\c2ccccc2Cl)SC(=S)N1CCC(=O)N1CCCc2ccccc21`, the inhibition was 27.6%.

As for `Fc1ccccc1/C=C1\CCCC2=C1Nc1ncnn1C2c1ccccc1F` (stereo not given), the inhibition is 30.5% (active).

For the compound `COC(C/C=C/C(=O)[C@@H](C)OCc1ccccc1)OC`, the inhibition is 43.7% (active).

Consider `COc1ccc(-c2cc(C3CCN(c4ncccc4[N+](=O)[O-])CC3)[nH]n2)cc1`, for which the inhibition was 30.2%.

As to `Nc1nc(-c2ccccc2)cc(-c2ccccc2)n1`, the inhibition is 10%.

With `CNC(=O)/C(C#N)=C/c1c(F)cccc1Cl`, the inhibition is 50.1% (active).

With `CN(C)C(=O)c1ccc2c(c1)C1C3CCC(C3)C1C(c1ccccc1)N2` (stereo not given), the inhibition was 25.9%.

In the case of `CCc1nn(CCCC(=O)Nc2ccc(C)cc2C)c(=O)c2cc3occc3n12`, the inhibition was -8.95%.

As for `Cc1oc2cc(Br)c(O)c(Br)c2c1C(=O)c1ccccc1`, the inhibition was 36.2% (active).

`CCOC(=O)N1CCN(C(=O)c2cc3c(-c4ccc(Cl)cc4)nn(C)c3s2)CC1`: the inhibition was 22.4%.

Consider `O=C(CSc1cccc2cccnc12)N/N=C/c1cccnc1`, for which the inhibition was 36% (active).

As to `COc1ccc(-c2oc3ncn(Cc4ccco4)c(=N)c3c2-c2ccc(OC)cc2)cc1`, the inhibition is 17.6%.

As to `Cc1[nH]c2ccccc2c1C(=O)COC(=O)c1c(-c2ccccc2)noc1C`, the inhibition is 45.4% (active).

As for `Oc1c(CN2CCN(c3ccc(F)cc3)CC2)cc(Cl)c2cccnc12`, the inhibition is 32% (active).

Turning to `COc1ccc(CCNc2cc(C)nc3c(-c4ccc(Cl)cc4)c(C)nn23)cc1OC`, the inhibition was 24%.

For `COc1ccc(/C(N)=N/OC(=O)Cc2ccccc2)cc1`, the inhibition is 15.5%.

As for `C/C(=N\Nc1nc(Nc2ccccc2)nc(N2CCOCC2)n1)c1cccs1`, the inhibition was 24.8%.

`CCOC(=O)/C=C/c1ccc(C(F)(F)F)cc1S(=O)(=O)NC(C)(C)C`: the inhibition was 29.9%.

Regarding `Cc1[nH][nH]c(=O)c1C(c1ccc(-c2ccc(Cl)cc2)o1)c1c(C)[nH][nH]c1=O`, the inhibition is 29%.

Consider `CCOC(=O)c1ccccc1CN1C(=O)c2ccccc2S1(=O)=O`, for which the inhibition is 17.6%.

As for `O=C(CN1CCN(c2ccc(F)cc2)CC1)Nc1cccc(C(F)(F)F)c1`, the inhibition was 23.8%.

Turning to `O=C(c1ccc2nc(N3CCOCC3)sc2c1)N1CCN(c2ccc(Cl)cc2)CC1`, the inhibition was 41.5% (active).

On to `CCc1ccc(-c2cc3c(=O)n(CC(=O)NCCCN4CCN(Cc5ccccc5)CC4)nc(C)n3n2)cc1`, for which the inhibition is -46.4%.

Consider `CN(C)CCCN(C(=O)c1ccc(S(=O)(=O)N2CCCc3ccccc32)cc1)c1nc2ccc(F)cc2s1`, for which the inhibition was 44.5% (active).

Turning to `COC(=O)c1cc(S(=O)(=O)N2CCN(c3cc(C)ccc3C)CC2)c[nH]1`, the inhibition is 17.7%.

For `Nc1ccccc1Sc1ccc(C(F)(F)F)cc1[N+](=O)[O-]`, the inhibition was 61.2% (active).

`Cc1onc(NC(=O)c2ccc([N+](=O)[O-])o2)c1Br`: the inhibition was 45.9% (active).

Turning to `O=c1c(-c2ccc3c(c2)OCCO3)c(C(F)(F)F)oc2cc(O)cc(O)c12`, the inhibition was 22.5%.

Take `CCn1c(COc2c(C)cccc2C)nnc1SCc1nc2ccccc2c(=O)[nH]1`: the inhibition was 20.1%.

With `Cc1cccc(NC(=S)Nc2ccc(Cl)c(Cl)c2)c1`, the inhibition was 50.9% (active).

On to `O=C(COc1ccccc1F)NNC(=O)c1ccc(N2CCCCC2)c([N+](=O)[O-])c1`, for which the inhibition is 25.8%.

Consider `COC(=O)c1ccc(NC(=O)c2ccccc2NS(=O)(=O)c2ccccc2)cc1`, for which the inhibition is 19.4%.

In the case of `C=CCCC(=O)Nc1nc(C)c(-c2csc(Nc3ccc(Cl)cc3)n2)s1`, the inhibition is 19.9%.

For `Cc1ccc(Oc2cnn(-c3ccccc3)c(=O)c2Br)cc1`, the inhibition is 41.2% (active).

`Cc1ccc(C(C[N+](=O)[O-])c2c(C)cc3ccccn23)cc1` (stereo not given): the inhibition was 30.6% (active).

Take `Cc1ccc(-c2csc(-c3c[nH]c4ccccc34)n2)cc1`: the inhibition was 50.9% (active).

Turning to `O=C(Nc1ccc(Br)cn1)c1ccc([N+](=O)[O-])o1`, the inhibition is 59.5% (active).

Turning to `COc1ccc(NC(C)=O)cc1NC(=O)CN1CCN(C2c3ccccc3-c3ccccc32)CC1`, the inhibition was 15.5%.

As for `Cc1oc2c(c1C(=O)N1CCOCC1)C(=O)c1ccccc1C2=O`, the inhibition was 27.7% (active).

Turning to `O=C1[C@@H](c2ccccc2)[C@@H](c2ccccc2)N1c1cccnc1`, the inhibition was 66.5% (active).

In the case of `COc1ccc(C(=O)/C=C/c2ccc(-c3ccccc3)cc2)cc1CSCC(=O)O`, the inhibition is 22.9%.

Consider `COc1ccccc1CSc1ncc(-c2ccc([N+](=O)[O-])cc2)[nH]1`, for which the inhibition was 27.1%.

As to `CC1(C)CCSC(/C=C/c2ccccc2)=N1`, the inhibition was 49.4% (active).

With `Cc1ccc2nc(N(CCN(C)C)C(=O)C3=COCCO3)sc2c1`, the inhibition was 35.6% (active).

With `Cc1ccc(-c2csc(NC(=O)C3=COCCO3)n2)cc1C`, the inhibition is 18.2%.

On to `COc1ccc(C(=O)OCC(=O)c2cc(C)n(CC3CCCO3)c2C)cc1[N+](=O)[O-]` (stereo not given), for which the inhibition is 6%.

On to `O=C(/C=C/c1ccc(Cl)c([N+](=O)[O-])c1)c1cccnc1`, for which the inhibition was 62% (active).

On to `CNC(=O)c1csc(Cc2c(Cl)sc3ccc(Cl)cc23)n1`, for which the inhibition was 20.5%.

On to `O=C1CSC(=S)N1c1ccc(Cl)c(Cl)c1`, for which the inhibition was 34.4% (active).

As for `CC(C)NC(=O)/C(C#N)=C\c1ccc(N(C)C)c(Br)c1`, the inhibition was 46.5% (active).

For `O=C(CSC(=S)N1CCOCC1)c1cc(Br)cc(Br)c1O`, the inhibition is 46% (active).

For the compound `Cc1ccc(S/C(=N\S(=O)(=O)c2ccc(Cl)cc2)c2ccccc2)cc1`, the inhibition is 35.6% (active).

On to `CCc1nc2ccc(C(=O)N3CCN(c4cccc(Cl)c4)CC3)cc2nc1CC`, for which the inhibition is 24.6%.

As for `Oc1c(Cl)cc(Cl)c(Cl)c1Cc1c(O)c(Cl)cc(Cl)c1Cl`, the inhibition was 88.7% (active).

As to `CCC(=O)Nc1nc2ccccc2n1Cc1ccccc1C`, the inhibition is 18%.

As for `COc1ccccc1-n1ccnc(SCC(=O)NC2CCCCC2)c1=O`, the inhibition was 11.8%.

On to `S=C(NCc1ccc(Cl)cc1)NC12CC3CC(CC(C3)C1)C2`, for which the inhibition is 3.55%.

For the compound `COC(=O)c1c(NC(=O)COc2ccc(Cl)cc2Cl)sc2c1CC(C)(C)NC2(C)C`, the inhibition was 14.3%.

For the compound `CC(C)Cn1c(N)c(C(=O)NCc2cccs2)c2nc3ccccc3nc21`, the inhibition was 22.4%.

Take `Cc1ccc(/C(N)=N/OC(=O)COc2ccc(Cl)c(C)c2)cc1`: the inhibition is 29.1%.

For the compound `CCOC(=O)C(=Cc1ccccc1OC)C(=O)OCC`, the inhibition was 30.1% (active).

As for `COc1cccc(C(=O)Nc2cc3c(cc2Br)OCCCO3)c1`, the inhibition is 9.95%.

Regarding `CC(=O)Cc1nsc(NC(=O)c2csc3c2CCCC3)n1`, the inhibition was 29.6%.

In general, inhibition refers to the change of the read-out against control, counted positive when it falls.
